Molecules are shown by their SMILES. Activity calls are given as the source filed them.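 The calls were made as follows: active = fitted half-maximal signal drop concentration below 100 µM; inactive = the rest.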

The target in the experiment is ATP-binding cassette sub-family B member 6 (Homo sapiens) (UniProt Q9NP58). Briefly: ABCB6 transporter inhibitors, porphyrin accumulation, dose response, flow cytometry, K562-ABCB6 cells, powder set 01 (AID 651663). Background: A flow cytometer gives signals particle by particle.
ATP-binding cassette sub-family B member 6 (Homo sapiens), sequence (Q9NP58 whole entry, looked up): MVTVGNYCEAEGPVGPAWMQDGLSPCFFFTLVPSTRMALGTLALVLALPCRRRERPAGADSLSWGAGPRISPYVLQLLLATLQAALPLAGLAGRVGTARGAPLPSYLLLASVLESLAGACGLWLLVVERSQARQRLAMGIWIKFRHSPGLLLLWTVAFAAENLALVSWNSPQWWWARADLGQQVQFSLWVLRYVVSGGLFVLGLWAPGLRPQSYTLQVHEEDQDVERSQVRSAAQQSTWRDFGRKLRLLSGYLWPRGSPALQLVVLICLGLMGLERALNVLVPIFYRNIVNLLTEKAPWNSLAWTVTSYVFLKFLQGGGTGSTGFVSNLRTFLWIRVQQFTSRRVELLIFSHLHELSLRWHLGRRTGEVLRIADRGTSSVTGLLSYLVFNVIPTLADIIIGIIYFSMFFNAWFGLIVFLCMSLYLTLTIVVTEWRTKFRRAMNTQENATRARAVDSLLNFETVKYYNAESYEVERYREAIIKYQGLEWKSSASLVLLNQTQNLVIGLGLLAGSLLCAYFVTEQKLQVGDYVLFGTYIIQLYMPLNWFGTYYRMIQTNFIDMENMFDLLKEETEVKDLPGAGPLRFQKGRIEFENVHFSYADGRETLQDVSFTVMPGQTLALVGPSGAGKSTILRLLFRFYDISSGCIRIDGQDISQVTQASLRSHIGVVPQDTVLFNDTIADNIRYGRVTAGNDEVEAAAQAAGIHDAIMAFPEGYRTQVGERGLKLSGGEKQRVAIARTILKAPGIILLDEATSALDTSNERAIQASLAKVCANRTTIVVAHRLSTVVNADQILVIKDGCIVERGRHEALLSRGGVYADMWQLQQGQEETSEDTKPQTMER

Take `CCOc1ccccc1NC(=O)c1nc(S(=O)(=O)Cc2cccc(C)c2)ncc1Cl`: the result was inactive.

Turning to `CCc1ccc(NC(=O)c2nc(S(=O)(=O)Cc3ccccc3)ncc2Cl)cc1`, the call was inactive.

Regarding `CC(=O)Nc1ccc(NC(=O)c2nc(S(=O)(=O)Cc3cccc(C)c3)ncc2Cl)cc1`, the result was inactive.

Turning to `CC(=O)Nc1ccc(NC(=O)c2nc(S(=O)(=O)Cc3ccccc3)ncc2Cl)cc1`, the call was inactive.

Source of the values: PubChem BioAssay AID651663 (NMMLSC, 2012).
